Data from PubChem BioAssay (NCATS).
Where “and” joins values, the source holds several entries; their conditions need not be identical. Identical values can stand only once. Records with an inconclusive call do not appear. A call without a number means that no potency is given here. Calls of active or inactive are those of the source. Calls follow the shape of the dose curve; as a rule, active = well fitted curve in the direction sought with a large enough effect; inconclusive = small, poorly fitted or top-dose-only effect, or another doubt; inactive = no such curve, though single readings can be large; an effect the other way counts as inactive or inconclusive.

Tested on: Zika virus NS2B-NS3 protease (linked construct)
Assay: Confirmatory screen NINDS AMC qHTS for Zika virus inhibitors (AID 1347152); also: nearly all actives have a fitted effect of over 70% in size
Conditions: Purified linked NS2B-NS3, AMC substrate fluorescence
Method in brief: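 In this dose-response qHTS, AMC release from 10 microM Bz-Nle-KRR-AMC by 1 nM linked protease is measured over 15 minutes (about 20% conversion) at pH 8.0. Percent inhibition is fitted to a 4-parameter Hill curve.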
Potency is read from the fitted curve at half-maximal effect.

For `CS(=O)c1ccc(-c2nc(-c3ccc(F)cc3)c(-c3ccncc3)[nH]2)cc1` (centres undefined), which Potency is on record?
The Potency was 24.1 µM (active).

For `CC1(C)CCC(CN2CCN(c3ccc(C(=O)NS(=O)(=O)c4ccc(NCC5CCOCC5)c([N+](=O)[O-])c4)c(Oc4cnc5[nH]ccc5c4)c3)CC2)=C(c2ccc(Cl)cc2)C1`, which Potency is on record?
The Potency was 6.07 µM (active) and 10.8 µM (active).

For `COc1ccc2cc(-c3nc(-c4ccc(S(C)=O)cc4)[nH]c3-c3ccncc3)ccc2c1` (centres undefined), which Potency is on record?
Its Potency is 17.1 µM (active).

Which Potency does the source give for `NC(=O)c1cccc2[nH]c(-c3ccc([C@H]4CCCN4)cc3F)nc12` here?
Its Potency is 27.1 µM (active).

Which Potency does the source give for `NC(=O)c1ccc2nc(-c3ccc(Oc4ccc(Cl)cc4)cc3)[nH]c2c1` here?
Its Potency is 34.1 µM (active).

Tested on: Zika virus NS2B-NS3 protease (unlinked complex)
Assay: Confirmatory screen GU AMC qHTS for Zika virus inhibitors (AID 1347153); also: nearly all actives have a fitted effect of over 70% in size
Conditions: Recombinant NS2B-NS3 protease, AMC substrate fluorescence
Description: Assay Submitters (PI): Avindra Nath, Ph.D., National Institute of Neurological Disorders and Stroke (NINDS), Bethesda, MD Radhakrishnan Padmanabhan, Ph.D., Georgetown University (GU), Washington D.C. Zika Virus causes congenital defects, including microcephaly and is associated with Guillain-Barre syndrome, eningoencephalitis and myelitis in infected adult. […] Using a target-based approach, we hope to establish a screening paradigm to uncover novel, cell-active NS2B-NS3 protease (Zika Virus) specific inhibitors from NCATS' collection of small molecules using qHTS. […] Active compounds in the primary screen are re-acquired and re-screened to confirm NS2B-NS3 protease inhibition. Early Translation Branch (ETB) National Center for Advancing Translational Sciences (NCATS), Rockville, MD National Institute of Health (NIH), Bethesda, Maryland
Materials: Padmanabhan lab provided the NS2B hydrophilic domain and NS3 protease domain in a noncovalent complex used for the unlinked assay. Control compound aprotinin is obtained from Thermo Scientific (#78432; Waltham, Massachusetts). NS2B-NS3 AMC substrate (Bz-Nle-Lys-Arg-Arg-AMC; Nle-KRR-AMC) purchased from Bachem (#I-1995; Torrance, CA). Ac-VKTGKR-AMC purchased from Genscript or Bachem, Ac-FAAGKR-AMC purchased from Genscript, Ac-GLVKRR-AMC purchased from Genscript, Ac-LKKR-AMC purchased from Genscript. GU AMC unlinked NS2B-NS3 protease qHTS protocol: Briefly, 3 microL of Zika virus unlinked NS2B-NS3 protease (25 nM for linked final concentration), in assay buffer (10 mM Tris-HCl pH 8.0 with 0.01% Tween 20) was dispensed into a 1,536-well solid-bottom black plate (Greiner Bio One, Monroe, NC). Twenty-three nL of compounds (final concentration range 7.28 nM to 114 microM) or control Aprotinin (final concentration range 3.47 nM to 114 microM) were transferred via Wako Pin-tool (Wako Automation, Richmond, VA). Samples were incubated (room temperature, protected from light) for 15 minutes followed by a 1 microL AMC substrate addition of (final concentration of 10 microM; Km = 18.3 µM). Plates were then read immediately on a ViewLux High-throughput CCD imager (PerkinElmer, Waltham, MA) equipped with standard UV fluorescence optics (340(30) nm excitation, 450(20) nm emission) then incubated (room temperature, protected from light) for 15 minutes (~20% conversion). The change in fluorescence intensity over the 15-minute reaction period was normalized against no-inhibitor and no-enzyme controls and the resulting percent inhibition data were fitted to a 4-parameter Hill equation. Aprotinin was used as the intraplate control.

Which Potency does the source give for `Cc1ccn(-c2ccc(-c3ncco3)cc2)c(=O)c1-c1ccc2nc(N)ncc2c1` here?
The Potency was 30.4 µM (active).

With `CS(=O)c1ccc(-c2nc(-c3ccc(F)cc3)c(-c3ccncc3)[nH]2)cc1` (centres undefined) as the compound, how does the Potency read?
The Potency was 21.5 µM (active).

For `CC1(C)CCC(CN2CCN(c3ccc(C(=O)NS(=O)(=O)c4ccc(NCC5CCOCC5)c([N+](=O)[O-])c4)c(Oc4cnc5[nH]ccc5c4)c3)CC2)=C(c2ccc(Cl)cc2)C1`, which Potency is on record?
Its Potency is 8.57 µM (active).

Which Potency does the source give for `COc1ccc2cc(-c3nc(-c4ccc(S(C)=O)cc4)[nH]c3-c3ccncc3)ccc2c1` (centres undefined) here?
Its Potency is 17.1 µM (active).

Tested on: Zika virus NS2B-NS3 protease
Assay: Primary screen GU AMC qHTS for Zika virus inhibitors (AID 1347154); also: nearly all actives have a fitted effect of over 70% in size
Conditions: Zika NS2B-NS3 unlinked protease, AMC fluorogenic substrate; series mostly up to 54.1 µM
Method in brief: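 Unlinked Zika NS2B hydrophilic domain/NS3 protease domain noncovalent complex (25 nM final) in 10 mM Tris-HCl pH 8.0, 0.01% Tween 20, with AMC peptide substrate. Fluorescence (ex 340, em 450 nm) change over 15 min, room temperature; percent inhibition fitted to 4-parameter Hill equation.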

With `COC(=O)[C@@H]1[C@H]2C[C@H]3c4[nH]c5ccccc5c4CCN3C[C@@H]2CC[C@@H]1O` as the compound, how does the Potency read?
The Potency was “inactive”.

For `C[N+](C)(C)CCCCCC[N+](C)(C)C`, which Potency is on record?
The Potency was “inactive”.

For `Clc1ccc(Cn2c(CN3CCCC3)nc3ccccc32)cc1`, which Potency is on record?
Its Potency is “inactive”.

For `Cc1ccn(-c2ccc(-c3ncco3)cc2)c(=O)c1-c1ccc2nc(N)ncc2c1`, which Potency is on record?
Its Potency is 21.5 µM (active).

Which Potency does the source give for `CCn1cc(C(=O)O)c(=O)c2ccc(C)nc21` here?
The Potency was “inactive”.

Which Potency does the source give for `CC(C)(C)c1ccc(C(O)CCCN2CCC(C(O)(c3ccccc3)c3ccccc3)CC2)cc1` (centres undefined) here?
Its Potency is “inactive”.

Which Potency does the source give for `CC(=O)N[C@@H](CS)C(=O)O` here?
The Potency was “inactive”.

With `CS(=O)c1ccc(-c2nc(-c3ccc(F)cc3)c(-c3ccncc3)[nH]2)cc1` (centres undefined) as the compound, how does the Potency read?
Its Potency is 26.7 µM (active) and 17.5 µM (active).

Which Potency does the source give for `Cc1cc(OCCCc2c(C(=O)O)n(Cc3cccnc3)c3c(-c4c(COc5ccc(N6CCN([S+](C)(=O)[O-])CC6)cc5)nn(C)c4C)cccc23)cc(C)c1Cl` here?
Its Potency is 21.5 µM (active).

With `CCN(CC)CCNC(=O)c1ccc(N)cc1` as the compound, how does the Potency read?
Its Potency is “inactive”.

For `CCN(CC)C(=O)c1ccc(O)c(OC)c1`, which Potency is on record?
Its Potency is “inactive”.

For `CN(C)CCC(c1ccccc1)c1ccccn1` (centres undefined), which Potency is on record?
Its Potency is “inactive”.

For `O=C1NCC2(CCN(CCc3ccccc3)CC2)O1`, which Potency is on record?
The Potency was “inactive”.

With `CCN(CC)CCOC(=O)c1ccc(N)cc1` as the compound, how does the Potency read?
Its Potency is “inactive”.

For `CC/C(=C(\c1ccccc1)c1ccc(OCCN(C)C)cc1)c1ccccc1`, which Potency is on record?
The Potency was “inactive”.

For `CC(=O)c1ccc(S(=O)(=O)NC(=O)NC2CCCCC2)cc1`, which Potency is on record?
The Potency was “inactive”.

With `CC=CCC(C)C(O)C1C(=O)NC(CC)C(=O)N(C)CC(=O)N(C)C(CC(C)C)C(=O)NC(C(C)C)C(=O)N(C)C(CC(C)C)C(=O)NC(C)C(=O)NC(C)C(=O)N(C)C(CC(C)C)C(=O)N(C)C(CC(C)C)C(=O)N(C)C(C(C)C)C(=O)N1C` (centres undefined) as the compound, how does the Potency read?
Its Potency is “inactive”.

With `O=c1cc(-c2ccccc2)oc2cc(O)c(O)c(O)c12` as the compound, how does the Potency read?
Its Potency is “inactive”.

Which Potency does the source give for `COc1cccc(-c2cc(=O)c3ccccc3o2)c1N` here?
Its Potency is “inactive”.

With `C[C@H](NC(=O)C(=O)Nc1ccccc1C(C)(C)C)C(=O)N[C@@H](CC(=O)O)C(=O)COc1c(F)c(F)cc(F)c1F` as the compound, how does the Potency read?
Its Potency is “inactive”.

Which Potency does the source give for `CC(=O)Nc1ccc([C@H](C)C(=O)Nc2ncc(C(C)C)s2)cc1` here?
The Potency was “inactive”.

Which Potency does the source give for `NCCS` here?
Its Potency is “inactive”.

For `COc1ccc2cc(-c3nc(-c4ccc(S(C)=O)cc4)[nH]c3-c3ccncc3)ccc2c1` (centres undefined), which Potency is on record?
Its Potency is 17.1 µM (active).

Which Potency does the source give for `O=C(NCCN1CCOCC1)c1ccc(Cl)cc1` here?
The Potency was “inactive”.

For `NC(=O)c1cccc2[nH]c(-c3ccc([C@H]4CCCN4)cc3F)nc12`, which Potency is on record?
The Potency was 24.1 µM (active).

Which Potency does the source give for `O=c1c(O)c(-c2ccc(O)cc2)oc2cc(O)cc(O)c12` here?
Its Potency is “inactive”.

For `Cc1cccc(C)c1OCC(C)N` (centres undefined), which Potency is on record?
Its Potency is “inactive”.

With `CCCCC1C(=O)N(c2ccccc2)N(c2ccccc2)C1=O` as the compound, how does the Potency read?
The Potency was “inactive”.

With `O=C1NC(=O)C(c2ccccc2)(c2ccccc2)N1` as the compound, how does the Potency read?
Its Potency is “inactive”.

For `NC(=O)c1ccc2nc(-c3ccc(Oc4ccc(Cl)cc4)cc3)[nH]c2c1`, which Potency is on record?
The Potency was 24.1 µM (active).

For `NC(N)=Nc1nc(CSCC/C(N)=N/S(N)(=O)=O)cs1`, which Potency is on record?
The Potency was “inactive”.

Tested on: not listed separately
Assay: Confirmatory screen GU Rhodamine qHTS for Zika virus inhibitors qHTS (AID 1347157); also: nearly all actives have a fitted effect of over 70% in size
Conditions: purified enzyme assay, Rhodamine110 substrate fluorescence, 15 min; series mostly up to 65.2 µM
Method in brief: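 Enzyme 25 nM in Tris-HCl pH 8.0 + 0.01% Tween 20; compounds up to 114 microM, 15 min RT dark; + Rhod110 substrate 1.5 microM; read t0 and 15 min; delta fluorescence → % inhibition → 4-parameter Hill fit.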

Which Potency does the source give for `O=C(O)c1c(Cl)c(Cl)c(Cl)c(Cl)c1-c1c2cc(I)c(=O)c(I)c-2oc2c(I)c(O)c(I)cc12` here?
The Potency was “inactive”.

With `CC1(C)CCC(CN2CCN(c3ccc(C(=O)NS(=O)(=O)c4ccc(NCC5CCOCC5)c([N+](=O)[O-])c4)c(Oc4cnc5[nH]ccc5c4)c3)CC2)=C(c2ccc(Cl)cc2)C1` as the compound, how does the Potency read?
The Potency was 1.21 µM (active).

For `O=c1c(O)c(-c2ccc(O)cc2)oc2cc(O)cc(O)c12`, which Potency is on record?
Its Potency is “inactive”.

Tested on: Zika virus NS2B-NS3 protease (unlinked complex)
Assay: Primary screen GU Rhodamine qHTS for Zika virus inhibitors: Unlinked NS2B-NS3 protease assay (AID 1347159); also: nearly all actives have a fitted effect of over 60% in size
Conditions: Recombinant ZIKV NS2B-NS3 protease, Rhodamine110 substrate fluorescence; series mostly up to 107 µM
Method in brief: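 Noncovalent NS2B hydrophilic domain/NS3 protease complex (25 nM final) in 10 mM Tris-HCl pH 8.0, 0.01% Tween 20, preincubated 15 min with compounds (up to 114 microM), then 1.5 microM Rhodamine110 substrate. Fluorescence change over 15 min fitted to 4-parameter Hill.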

With `COC(=O)[C@@H]1[C@H]2C[C@H]3c4[nH]c5ccccc5c4CCN3C[C@@H]2CC[C@@H]1O` as the compound, how does the Potency read?
Its Potency is “inactive”.

For `Clc1ccc(Cn2c(CN3CCCC3)nc3ccccc32)cc1`, which Potency is on record?
The Potency was “inactive”.

Which Potency does the source give for `CS(=O)c1ccc(-c2nc(-c3ccc(F)cc3)c(-c3ccncc3)[nH]2)cc1` (centres undefined) here?
The Potency was “inactive”.

Which Potency does the source give for `CCN(CC)CCNC(=O)c1ccc(N)cc1` here?
Its Potency is “inactive”.

For `CN(C)CCC(c1ccccc1)c1ccccn1` (centres undefined), which Potency is on record?
The Potency was “inactive”.

Which Potency does the source give for `CC1CCC(C(=O)N(c2cc(C#CC(C)(C)C)sc2C(=O)O)C2CCC(O)CC2)CC1` (centres undefined) here?
Its Potency is 7.94 µM (active).

Which Potency does the source give for `CC1(C)CCC(CN2CCN(c3ccc(C(=O)NS(=O)(=O)c4ccc(NCC5CCOCC5)c([N+](=O)[O-])c4)c(Oc4cnc5[nH]ccc5c4)c3)CC2)=C(c2ccc(Cl)cc2)C1` here?
The Potency was 2.24 µM (active).

With `CC(=O)Nc1ccc([C@H](C)C(=O)Nc2ncc(C(C)C)s2)cc1` as the compound, how does the Potency read?
The Potency was “inactive”.

Which Potency does the source give for `COc1ccc2cc(-c3nc(-c4ccc(S(C)=O)cc4)[nH]c3-c3ccncc3)ccc2c1` (centres undefined) here?
Its Potency is “inactive”.

With `NC(=O)c1cccc2[nH]c(-c3ccc([C@H]4CCCN4)cc3F)nc12` as the compound, how does the Potency read?
Its Potency is “inactive”.

Which Potency does the source give for `NC(=O)c1ccc2nc(-c3ccc(Oc4ccc(Cl)cc4)cc3)[nH]c2c1` here?
The Potency was “inactive”.
